This passage reports inhibition results from PubChem BioAssay.

For orientation: inhibition means the change of the read-out against control, counted positive when it falls.

Values without a mark were called inactive. The rule behind the calls is not given here.

In the experiment the target is Pantothenate synthetase (Mycobacterium tuberculosis (strain ATCC 25618 / H37Rv)) (UniProt P9WIL5). Description: Coupled enzyme confirmation of inhibitors against recombinant Mtb PanC (AID 375).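 Note: 0% = full reaction with vehicle and 100% = no enzyme background.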 The conditions noted are these: coupled enzyme assay; at 10 µM, hits give high values.
Pantothenate synthetase (Mycobacterium tuberculosis (strain ATCC 25618 / H37Rv)), sequence (P9WIL5 whole entry, looked up): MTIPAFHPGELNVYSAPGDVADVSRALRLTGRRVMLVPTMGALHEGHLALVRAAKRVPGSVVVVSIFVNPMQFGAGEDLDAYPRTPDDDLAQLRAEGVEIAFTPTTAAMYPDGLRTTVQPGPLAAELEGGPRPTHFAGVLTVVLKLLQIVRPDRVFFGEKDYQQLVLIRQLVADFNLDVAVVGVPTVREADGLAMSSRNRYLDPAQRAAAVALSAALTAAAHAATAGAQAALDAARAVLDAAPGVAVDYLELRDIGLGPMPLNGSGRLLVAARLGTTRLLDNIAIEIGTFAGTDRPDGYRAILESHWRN
For `COC(=O)c1cc(OC)c(OC)cc1NC(=O)CC1CCCCC1`, the inhibition is 1%.

For `CCOC(=O)c1cc(NC(=O)SCC(=O)O)c(C)nc1C`, the inhibition was 0%.

`COC(=O)C1(C(F)(F)F)N=C2Sc3ccccc3N2C(N2CCOCC2)=N1` (stereo not given): the inhibition is 0%.

In the case of `O=C(CCSc1nnc(-c2ccncc2)o1)Nc1ccccc1`, the inhibition is 0%.

Turning to `CCOC(=O)N1CCN(C(=O)Cn2ncn3nc(-c4cccs4)cc3c2=O)CC1`, the inhibition was 0%.

As to `CN(C)c1ccc(/C=C/C(O)=C2/C(=O)N(C)C3(C)CC2c2ccccc2O3)cc1` (stereo not given), the inhibition was 0%.

For `COc1ccc(C(F)(F)F)cc1NC(=O)c1nc2nc(C)cc(C(F)F)n2n1`, the inhibition is 1%.

For `COc1cc2[nH]c(=O)n(CCCCCC(=O)NCCCN3CCCC3=O)c(=O)c2cc1OC`, the inhibition was 0%.

Consider `CCOCCn1cnc2sc(C(=O)NCC(=O)OCC)c(C)c2c1=O`, for which the inhibition was 10%.

Regarding `Cc1ccc(C(=O)CSc2nnc(CNc3ccc(C)cc3C)o2)cc1`, the inhibition is 7%.

On to `CCc1nnc(-n2nc(C)cc2-c2ccccc2)n1N`, for which the inhibition is 3%.

In the case of `Cc1[nH]c(=O)[nH]c(=O)c1S(=O)(=O)N(C)Cc1ccccc1`, the inhibition is 0%.

Regarding `CCSc1nc(O)c(C2OC(=O)c3c2ccc(OC)c3OC)c(=O)n1-c1ccccc1` (stereo not given), the inhibition is 0%.

For `CCOC(=O)c1csc(NC(=O)C2CCCCC2)n1`, the inhibition is 2%.

In the case of `COc1ccc(OC)c(C(=O)CSc2nnc(-c3ccc(OC)c(OC)c3)o2)c1`, the inhibition is 11%.

Turning to `CC(C)(Oc1ccc(Cl)cc1)C(=O)NCc1ccncc1`, the inhibition is 3%.

With `Cc1ccc2cc(C(c3nnnn3CC3CCCO3)N3CCc4ccccc4C3)c(=O)[nH]c2c1` (stereo not given), the inhibition is 0%.

Take `CC(C)N(C(=O)CSc1nnc(NC(=O)C2CCC2)s1)C(C)C`: the inhibition was 0%.

Turning to `CC1CCCN(C(=O)C23CCC(C)(C(=O)C2)C3(C)C)C1` (stereo not given), the inhibition was 0%.

As to `COCCn1c(C)cc(C(=O)CSc2nc3ccccc3c(=O)[nH]2)c1C`, the inhibition was 0%.

Turning to `Cc1ccc(S(=O)(=O)N2CCN(c3nc(C)nc4sc(C)c(C)c34)CC2)cc1`, the inhibition is 2%.

With `COc1cccc(C(=O)NCc2nnc(SCC(=O)Nc3nccs3)n2-c2ccccc2)c1`, the inhibition was 2%.

For the compound `CC(CN(C)Cc1ccccc1)OC(=O)c1ccc2c(c1)OCCO2` (stereo not given), the inhibition is 0%.

For the compound `O=C1CN(C(=O)COC(=O)c2ccccc2NC(=O)c2ccco2)c2ccccc2N1`, the inhibition is 0%.

Regarding `C=CCC(Nc1ccco1)c1ccccc1` (stereo not given), the inhibition was 1%.

Take `CC1CCc2nn(CC(=O)NCCCN3CCOCC3)cc2C1` (stereo not given): the inhibition was 0%.

For `Cc1ccc(NC(=O)COc2nc(C)cs2)cc1`, the inhibition was 1%.

Turning to `CS(=O)(=O)N(CC(=O)O)c1cccc(Cl)c1`, the inhibition was 3%.

With `O=C(COC(=O)c1ccccc1O)Nc1ccc(OC(F)F)cc1`, the inhibition is 0%.

On to `CCOC(=O)N1CCC(NC(=O)CCN2C(=O)COc3ccccc32)CC1`, for which the inhibition was 0%.

For `CCOC(=O)c1[nH]c(C)c(C(=O)N2CCN(c3ccc(F)cc3)CC2)c1C`, the inhibition was 0%.

Turning to `Nc1c(N2CCCCC2)c(=O)[nH]c(=O)n1-c1ccccc1`, the inhibition was 0%.

Consider `O=C1CCC(c2ccccc2)N1C(=O)c1cccnc1` (stereo not given), for which the inhibition is 0%.

`CC1(C)CC(=O)C=C(NC2CCS(=O)(=O)C2)C1` (stereo not given): the inhibition is 0%.

Consider `CN(CC(=O)Nc1ccncc1)S(=O)(=O)c1ccccc1`, for which the inhibition is 10%.

Turning to `COC(=O)c1c(-c2cccs2)csc1NC(=O)CN1CCOCC1`, the inhibition was 0%.

Regarding `COCCOC(=O)c1[nH]c2c(c1C)C(=O)CC(c1ccc(N(C)C)cc1)C2` (stereo not given), the inhibition was 0%.

As for `CCOc1ccc(C(=O)Cc2ccc3oc(C(=O)O)cc3c2)c(O)c1`, the inhibition was 7%.

Consider `COC(=O)Nc1ccc(NC(C)=O)cc1`, for which the inhibition was 0%.

As to `CNC(=O)c1ccsc1NC(=O)c1ccccc1`, the inhibition was 4%.
